Data: PubChem BioAssay (EPA / NIEHS)
Inconclusive results are not listed. Active and inactive are the calls of the source. How the source made its calls, unless noted: active means hit-call score of the fitted dose curve at least 0.9, where 1 is the maximum; inactive means score below 0.9.

Tests used:
[1] = CCTE_Mundy_HCI_Cortical_Synap_Neur_Matur_SynapseCount: CCTE's Synaptogenesis and Neurite Maturation Assay in rat cortical cells for Synapse Count, Mundy Lab (AID 2284218)
Procedure, shortened: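 Rat primary cortical cultures, AraC at DIV 5, chemical dosing DIV 7 to DIV 12 (288.33 h). Fixed cells stained for MAP2, synaptophysin and Hoechst; synapses per neuron counted by high-content imaging, loss of signal versus DMSO.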

[2] = CCTE_Mundy_HCI_Cortical_Synap_Neur_Matur_NeuriteCount: CCTE's Synaptogenesis and Neurite Maturation Assay in rat cortical cells for Neurite Count, Mundy Lab (AID 2284222)
Procedure, shortened: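 Rat primary cortical cells; AraC added at DIV 5, chemicals dosed with media change at DIV 7 through DIV 12. MAP2/synaptophysin/Hoechst immunostaining, high-content imaging of neurite number; fitted relative to DMSO.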

[3] = CCTE_Mundy_HCI_Cortical_Synap_Neur_Matur_CellBodySpotCount: CCTE's Synaptogenesis and Neurite Maturation Assay in rat cortical cells for Cell Body Spot Count, Mundy Lab (AID 2284223)
Procedure, shortened: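 Read-out: cell body-associated synaptophysin puncta per neuron, imaged after MAP2, synaptophysin and Hoechst staining. Rat cortical cells, AraC DIV 5, chemical dosing DIV 7, fixation DIV 12. Activity fitted in positive direction relative to DMSO baseline.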

[4] = CCTE_Mundy_HCI_hNP1_Pro_ResponderAvgInten: CCTE's Proliferation Assay in human neuroprogenitor cells, Mundy Lab (AID 2284224; active means hit-call score of the fitted dose curve at least 0.9, where 1 is the maximum;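 further: human neural progenitor cells hNP1 derived from WA09 embryonic stem cells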)
Procedure, shortened: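 Human neuroprogenitors (hNP1, WA09 lineage) receive test chemical after 40 to 44 hours of attachment. A four-hour BrdU pulse begins twenty hours later, followed by fixation and high content imaging; signal is referenced to DMSO controls.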

[5] = CCTE_Mundy_HCI_Cortical_NOG_NeuronCount: CCTE's Neurite Outgrowth Assay in rat cortical cells for Neuron Count, Mundy Lab (AID 2284236; active means hit-call score of the fitted dose curve at least 0.9, where 1 is the maximum;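 further: neurons counted by imaging betaIII-tubulin and Hoechst stained cortical cells; cells exposed to compound for about 48 hours before fixation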)
Procedure, shortened: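 Read-out: neuron number by high-content imaging of betaIII-tubulin (Alexa Fluor-488) and Hoechst-labelled rat primary cortical cells.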

[6] = CCTE_Mundy_HCI_Cortical_NOG_BPCount: CCTE's Neurite Outgrowth Assay in rat cortical cells for Branch Point Count, Mundy Lab (AID 2284237);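 further: branch points counted about two days after chemical exposure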
Procedure, shortened: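 Measured 50.33 h after dosing, this morphology endpoint uses rat primary cortical cultures labelled for betaIII-tubulin. Branch points are quantified by high-content imaging, with DMSO as negative control and baseline.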

[7] = CCTE_Mundy_HCI_hNP1_Casp3_7: CCTE's Caspase-Glo 3/7 Assay in human neuroprogenitor cells for Apoptosis, Mundy Lab (AID 2284240)
Procedure, shortened: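 Neuroepithelial-lineage stem cells from WA09 embryonic cells were treated with chemicals after 40–44 h of culture. Twenty-four hours later, caspase-3/7 activation was detected luminescently after a 30 min room-temperature reagent step, with DMSO as baseline.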

[8] = CCTE_Mundy_HCI_hNP1_CellTiter: CCTE's Cell Titer-Glo 2 Assay in human neuroprogenitor cells for Viability, Mundy Lab (AID 2284241; active means hit-call score of the fitted dose curve at least 0.9, where 1 is the maximum)
Procedure, shortened: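 Measures ATP content in human neural progenitors derived from WA09 embryonic cells. Read-out at 26.5 hours after dosing, with DMSO serving as the negative control and baseline.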

[9] = CCTE_Mundy_HCI_Cortical_Synap_Neur_Matur_NeuronCount: CCTE's Synaptogenesis and Neurite Maturation Assay in rat cortical cells for Neuron Count, Mundy Lab (AID 2284242; active means hit-call score of the fitted dose curve at least 0.9, where 1 is the maximum;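 further: hits reduce neuron count versus DMSO baseline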)
Procedure, shortened: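 Rat primary cortical cells, AraC added at DIV 5, dosed with media change from DIV 7 to DIV 12. Fixed, Hoechst-stained and immunolabelled for MAP2 and synaptophysin; neuron number counted by high-content imaging, loss fitted versus DMSO.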

[10] = IUF_NPC2c_oligodendrocyte_migration_120hr: Leibniz Research Institute for Environmental Medicine (IUF) 120-hour Neural Progenitor Cell Migration Assay for Oligodendrocyte Migration (NPC2c) (AID 2284297);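 further: O4-positive oligodendrocyte migration distance divided by radial glia migration distance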
Procedure, shortened: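 hNPC spheres (GW 16-19 cortex), PDL/laminin, DMEM/F12 3:1 + 1% N2, 37C. Dosing day 0–5, half feed day 3, DMSO ≤0.1%. Fixed 120 h; O4 ICC + Hoechst, HCI. Readout: mean oligodendrocyte distance from sphere edge / radial glia distance.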

[11] = IUF_NPC2a_radial_glia_migration_120hr: Leibniz Research Institute for Environmental Medicine (IUF) 120-hour Neural Progenitor Cell Migration Assay for Radial Glia Migration (NPC2a) (AID 2284298)
Procedure, shortened: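 Hoechst-stained nuclei imaged at 120 h; algorithm maps sphere core by densest nuclei, sets migration edge at density threshold, gives radial glia migration distance (um) per well vs DMSO. hNPC spheres (0.3 mm), PDL/laminin, DMEM/F12 3:1 + 1% N2.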

[12] = IUF_NPC2a_radial_glia_migration_72hr: Leibniz Research Institute for Environmental Medicine (IUF) 72-hour Neural Progenitor Cell Migration Assay for Radial Glia Migration (NPC2a) (AID 2284299)
Procedure, shortened: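 Human fetal neural progenitor spheres (0.3 mm) plated on poly-D-lysine/laminin in N2 differentiation medium and exposed from day 0 at 7 concentrations; radial glia migration distance from sphere edge measured at 72 h on brightfield images, mean of four directions, vs DMSO.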

[13] = IUF_NPC2b_neuronal_migration_120hr: Leibniz Research Institute for Environmental Medicine (IUF) 120-hour Neural Progenitor Cell Migration Assay for Neuron Migration (NPC2b) (AID 2284300)
Procedure, shortened: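 hNPC spheres, PDL/laminin, DMEM:F12 3:1 + 1% N2, 37C/5% CO2; 7 concentrations + solvent control (DMSO ≤0.1%), 5 d exposure, half-feed day 3. Fix 120 h, TUBB3 ICC, HCI: mean neuron migration distance ÷ glia distance.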

[14] = IUF_NPC3_neuronal_differentiation_120hr: Leibniz Research Institute for Environmental Medicine (IUF) 120-hour Neuronal Differentiation Assay (NPC3) (AID 2284301)
Procedure, shortened: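 Primary human fetal neural progenitor spheres (GW 16-19, 0.3 mm) plated on poly-D-lysine/laminin in N2 medium, exposed from day 0 for 120 h with half-medium refresh at day 3. TUBB3+ cells as percent of Hoechst nuclei in migration area; DMSO baseline.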

[15] = IUF_NPC4_neurite_length_120hr: Leibniz Research Institute for Environmental Medicine (IUF) 120-hour Neuronal Morphology Assay for Neurite Length (NPC4) (AID 2284302)
Procedure, shortened: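 Human fetal cortex (GW 16-19) neural progenitor spheres, 0.3 mm, were plated on poly-D-lysine/laminin in N2 differentiation medium and exposed from day 0 for 120 h, half-feeding at day 3. Mean TUBB3+ neurite length (µm) came from skeletonized images, relative to DMSO.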

[16] = IUF_NPC5_oligodendrocyte_differentiation_120hr: Leibniz Research Institute for Environmental Medicine (IUF) 120-hour Oligodendrocyte Differentiation Assay (NPC5) (AID 2284304; active means hit-call score of the fitted dose curve at least 0.9, where 1 is the maximum;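 further: primary human fetal neural progenitor spheres plated to migrate and differentiate; share of O4-positive cells among Hoechst nuclei found by CNN image analysis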)
Procedure, shortened: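 hNPC spheres, fetal cortex GW 16-19; PDL/laminin, DMEM:F12 3:1 + 1% N2, 37C/5% CO2; 7 concentrations + solvent control, 5 d exposure, half-change day 3. Readout: %O4+ of Hoechst+ nuclei in migration area, CNN classification; DMSO baseline.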

[17] = IUF_NPC4_neurite_area_120hr: Leibniz Research Institute for Environmental Medicine (IUF) 120-hour Neuronal Morphology Assay for Neurite Area (NPC4) (AID 2284305; active means hit-call score of the fitted dose curve at least 0.9, where 1 is the maximum)
Procedure, shortened: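 Human fetal cortex-derived neural progenitor spheres (0.3 mm, GW 16-19) plated on poly-D-lysine/laminin in N2 differentiation medium and exposed from day 0 for 120 h across 7 concentrations plus solvent control. Neurite area is mean pixel area per TUBB3-positive neuron via skeletonization, analysed relative to DMSO.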

[18] = IUF_NPC2-5_cytotoxicity_72hr: Cytotoxicity Assessment at 72 hours in the Leibniz Research Institute for Environmental Medicine (IUF) Neural Progenitor Cell Migration and Differentiation Assay for Cytotoxicity (NPC2-5) (AID 2284306; active means hit-call score of the fitted dose curve at least 0.9, where 1 is the maximum;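 further: LDH release into supernatant measured by resorufin fluorescence marking membrane damage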)
Procedure, shortened: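 Human fetal (GW 16-19) neural progenitor spheres, 0.3 mm, plated on poly-D-lysine/laminin in N2 differentiation medium and exposed from day 0 to 7 concentrations plus solvent control (DMSO ≤0.1%). LDH-dependent resazurin-to-resorufin fluorescence in supernatant at 72 h.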

[19] = IUF_NPC2-5_cytotoxicity_120hr: Cytotoxicity Assessment at 120 hours in the Leibniz Research Institute for Environmental Medicine (IUF) Neural Progenitor Cell Migration and Differentiation Assay (NPC2-5) (AID 2284307; active means hit-call score of the fitted dose curve at least 0.9, where 1 is the maximum;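 further: LDH released into supernatant as membrane damage marker via resorufin fluorescence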)
Procedure, shortened: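 hNPC spheres on PDL/laminin, N2 medium, 37C; 7 concs + solvent control, DMSO ≤0.1%; 5-day exposure, half medium changed day 3. LDH in supernatant at 120 h, resazurin→resorufin fluorescence, gain-of-signal.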

[20] = IUF_NPC2-5_cell_number_120hr: Cell Number Assessment at 120 hours in the Leibniz Research Institute for Environmental Medicine (IUF) Neural Progenitor Cell Migration and Differentiation Assay (NPC2-5) (AID 2284308);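 further: count of Hoechst-stained nuclei in migration zone around plated human neural progenitor spheres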
Procedure, shortened: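 Hoechst-stained nuclei within the migration area were counted by automated high content imaging after 120 h. Single hNPC spheres differentiated on poly-D-lysine/laminin in DMEM/F12 (3:1) with 1% N2, compound present throughout, DMSO ≤0.1%.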

[21] = IUF_NPC1_cytotoxicity_72hr: Cytotoxicity Assessment at 72 hours in the Leibniz Research Institute for Environmental Medicine (IUF) Neural Progenitor Cell Proliferation Assay (NPC1) (AID 2284332; active means hit-call score of the fitted dose curve at least 0.9, where 1 is the maximum;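 further: rising LDH signal means more cytotoxicity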)
Procedure, shortened: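 Human fetal neural progenitor spheres (0.3 mm) in EGF/FGF proliferation medium, 37C, exposed 72 h without renewal. LDH release in supernatant read by resorufin fluorescence; gain of signal scored relative to dynamic range.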

[22] = CCTE_Mundy_HCI_iCellGluta_NOG_NeuronCount: CCTE's Neurite Outgrowth Assay in iCellGluta cells for Neuron Count, Mundy Lab (AID 2284340; active means hit-call score of the fitted dose curve at least 0.9, where 1 is the maximum;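 further: cells fixed about 48 h after compound addition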)
Procedure, shortened: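 Neuron count read by automated high-content imaging of Hoechst 33342 and betaIII-tubulin/Alexa Fluor-488 labelling in human iPSC glutamatergic neurons. Activity fitted relative to DMSO.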

[23] = CCTE_Mundy_HCI_iCellGluta_NOG_NeuriteCount: CCTE's Neurite Outgrowth Assay in iCellGluta cells for Neurite Count, Mundy Lab (AID 2284342; active means hit-call score of the fitted dose curve at least 0.9, where 1 is the maximum;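 further: chemical exposure about 48 hours starting 2 hours after plating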)
[24] = system: IYD (gene 389434); assay: CCTE_GLTED_hIYD: CCTE's human Iodotyrosine Deiodinase (xIYD) Inhibition Assay, Great Lakes Toxicology and Ecology Division (GLTED) Lab (AID 2284317; active means hit-call score of the fitted dose curve at least 0.9, where 1 is the maximum;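 further: cell-free human IYD enzyme made in baculovirus insect cells; iodide freed from monoiodotyrosine measured by cerium arsenite color change at 420 nm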)
Procedure, shortened: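 hIYD: baculovirus-expressed human IYD deiodinated monoiodotyrosine for 3 h with test chemical; free iodide was measured by Sandell-Kolthoff absorbance at 420 nm and normalized to MNT and DMSO/NaOH controls.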

[25] = UKN5_HCS_SBAD2_cell_viability: Viability Assessment in the University of Konstanz (UKN) Leist Lab Neurite Outgrowth Assay in human iPSC-derived immature Dorsal Root Ganglia Neurons (UKN5) (AID 2284056)
Procedure, shortened: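 iPSC-derived immature peripheral neurons (SBAD2) seeded on Matrigel with CHIR99021, SU5402 and DAPT, dosed 1 h later for 24 h. Viability from Hoechst H-33342 and calcein-AM live staining, high-content imaging; bidirectional fit versus DMSO.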

[26] = UKN5_HCS_SBAD2_neurite_outgrowth: University of Konstanz (UKN) Leist Lab Neurite Outgrowth Assay in human iPSC-derived immature Dorsal Root Ganglia Neurons (UKN5) (AID 2284070); conditions: actives raise or lower the signal
Procedure, shortened: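 SBAD2 iPSC-derived immature peripheral neurons on Matrigel, 100.000 cells/cm2, medium with CHIR99021 (1.5 uM), SU5402 (5 uM), DAPT (5 uM); compound added 1 h post-seeding for 24 h. Calcein-AM neurite area by high-content imaging; Hoechst H-33342 viability; bidirectional fit vs DMSO.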

[27] = UKN2_HCS_IMR90_neural_migration: University of Konstanz (UKN) Leist Lab Neural Crest Cell Migration Assay in human induced IMR90 Pluripotent Stem Cells (UKN2) (AID 2284204); conditions: actives raise or lower the signal
Procedure, shortened: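 iPSC-derived IMR90 neural crest cells on PLO/laminin/fibronectin were seeded around silicone stoppers; after stopper removal, migration in N2-S medium with EGF and FGF ran 24 h before 24 h chemical exposure. Calcein-AM/Hoechst high-content imaging; bidirectional fit versus DMSO.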

[28] = UKN4_HCS_LUHMES_neurite_outgrowth: University of Konstanz (UKN) Leist Lab Neurite Outgrowth Assay in human LUHMES cells (UKN4) (AID 2284206); conditions: actives raise or lower the signal
Procedure, shortened: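 Human LUHMES neuronal precursors, differentiated 2 days then replated without cAMP and GDNF, exposed to compounds for 24 h. Neurite area imaged by high-content microscopy after calcein-AM live staining; Hoechst H-33342 for viability; bidirectional fit versus DMSO.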

[29] = IUF_NPC1b_proliferation_BrdU_72hr: Leibniz Research Institute for Environmental Medicine (IUF) 72-hour Neural Progenitor Cell Bromodeoxyuridine (BrdU) Proliferation Assay (NPC1b) (AID 2284207)
Procedure, shortened: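 hNPC spheres (primary, GW 16-19 fetal cortex), single sphere/well, EGF+FGF medium; 72 h compound, no renewal; BrdU pulse last 16 h; luminescent ELISA; activity vs DMSO baseline; growth-factor withdrawal as positive control.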

[30] = IUF_NPC1_viability_72hr: Viability Assessment at 72 hours in the Leibniz Research Institute for Environmental Medicine (IUF) Neural Progenitor Cell Proliferation Assay (NPC1) (AID 2284209)
Procedure, shortened: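 Single spheres (0.25-0.35 mm) of human fetal cortex-derived neural progenitor cells were grown in proliferation medium with EGF and FGF at 37C and 5% CO2. They were exposed for 72 h without renewal, and viability was read by alamar blue resorufin fluorescence.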

[31] = UKN4_HCS_LUHMES_cell_viability: Viability Assessment in the University of Konstanz (UKN) Leist Lab Neurite Outgrowth Assay in human LUHMES cells (UKN4) (AID 2284232)
Procedure, shortened: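 LUHMES precursors differentiated 2 days, replated at 30000 cells/well without cAMP/GDNF, then compound-treated 24 h. Viability from Hoechst H-33342 and calcein-AM live staining (30 min) by high-content fluorescence imaging; bidirectional fit versus DMSO.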

Measured: AC50

CC(CNC(=S)[S-])NC(=S)[S-].[Zn+2] (stereo not given)
inactive: [3] | [4] | [8] | [10] | [12] | [13] | [14] | [16] | [21]
active: [1] 50 µM | [2] 76.9 µM | [5] 19.2 µM | [6] 22.2 µM | [7] 11.1 µM | [9] 82.3 µM | [11] 12.5 µM | [15] 50 µM | [17] 39.2 µM | [18] 60.5 µM | [19] 9.92 µM | [20] 50 µM | [22] 12.7 µM | [23] 21.2 µM

N[C@@H](Cc1ccc(O)c([N+](=O)[O-])c1)C(=O)O
active: [24] 0.0253 µM

CC(=O)OC/N=[N+](\C)[O-]
active: [26] 613 µM | [28] 721 µM | [29] 371 µM | [30] 1150 µM
inactive: [25] | [27] | [31] | [10] | [11] | [12] | [13] | [14] | [15] | [16] | [17] | [20]
